Compounds with a hit are over-represented: about 3% of the library has one in this group of screens.
Measles CPE: protection of cells from measles virus; Measles virus-infected cells, CPE protection, absorbance; protection (pct of control), % at 4 µM; 140,000 tested, 1.5% active; in the data active = protection mostly above about 24%, no sharp cut-off; inactive = mostly below about 26%
ROMK mod: modulators of human ROMK potassium channel | Tet-inducible ROMK, thallium flux fluorescence; actives lie on both sides | B-score at 10 µM | P48048 | 130,000 tested, 2% active | AID 1918;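 active = signal ratio slope over the read window, or its plate-corrected B-score, at least 3 SD from the plate mean, either direction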;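 also: B-score of the F/F0 ratio slope over 7 to 12 s after thallium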
Target sequence (P48048 whole entry, looked up): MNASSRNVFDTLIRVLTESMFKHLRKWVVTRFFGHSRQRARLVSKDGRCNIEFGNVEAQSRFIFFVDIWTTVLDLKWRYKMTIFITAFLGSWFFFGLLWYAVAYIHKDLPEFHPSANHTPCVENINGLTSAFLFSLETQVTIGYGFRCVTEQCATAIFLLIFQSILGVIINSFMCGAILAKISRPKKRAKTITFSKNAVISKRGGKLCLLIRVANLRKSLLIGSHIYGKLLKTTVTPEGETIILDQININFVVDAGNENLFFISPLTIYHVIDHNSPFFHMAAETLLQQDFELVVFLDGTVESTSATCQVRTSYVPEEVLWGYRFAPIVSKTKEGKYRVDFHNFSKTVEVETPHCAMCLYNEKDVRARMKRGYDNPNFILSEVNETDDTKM
Insulin prom inh: TRM-6 insulin promoter activity inhibition | inhibition, % at 2 µM | 130,000 tested, 0.9% active | TRM-6 cells (human fetal islet line), insulin promoter-eGFP reporter, imaging; reporter expression induced with tamoxifen | AID 1273;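 active = inhibition above the mean plus 3 SD, with well images judged a real hit on visual review, cut at about 60% in these data, passing the limit was not always enough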
sdo1 growth: restores growth of sdo1-depleted yeast; AID 817; z-score at 10 µM; S. cerevisiae sdo1-depleted JHY4D growth rescue, OD600 30 h; hits give high values; pdr5 snq2 efflux-pump mutant strain; 140,000 tested, 0.21% active;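 active = z-score above 3 at both the 24 hr and the 30 hr optical density reads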;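 also: z-score against mean and SD of all compound wells on the same plate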
* hit, by the source's call; nt = no result given.

SMILES | Measles CPE | ROMK mod | Insulin prom inh | sdo1 growth
O=C(NC(=S)Nc1nc2c(s1)CSc1ccccc1-2)c1ccccc1 | 12 | 0.28 | 25 | -0.65
O=C(NCCSC1CCCCC1)c1ccccc1 | nt | -0.17 | nt | nt
CCN(CC)C(=O)Oc1nnc(SC(C)C)n1-c1ccc(Cl)cc1 | nt | -1.3 | nt | nt
Nc1cccc(-c2nc3ccccc3[nH]2)c1 | 6 | 0.23 | 75* | -0.17
CCOC(=O)c1ccc(NC(=S)N(CCCN2CCCCCC2)Cc2ccco2)cc1 | 49* | -1.8 | 23 | 1.8
CN(C(=O)c1ccc(=O)n(Cc2ccc(Cl)cc2)c1)c1ccccc1 | nt | 0.27 | nt | nt
N#CC1=C(N)OC2=C(C(=O)CCC2)C1CCc1ccccc1 (configuration not stated) | 10 | 0.049 | -3 | 0.41
COc1ccc2c(c1)O[C@H](c1ccc3c(c1)OCO3)[C@@H](O)C2=O | 27* | 0.073 | -29 | 0.17
O=c1cc(N2CCCCC2)c(-c2ccccc2)nn1Cc1ccc(Cl)cc1Cl | 43* | nt | 6 | -1.1
NC(=O)c1ccccc1N/C=C/C(=O)c1ccc(F)cc1 | 6 | nt | 21 | -0.54
OCCc1ccc(-c2ccc(Cl)cc2)o1 | 37* | -0.84 | -450 | 1.9
Cc1ccc(NC(=O)CNc2ccc(OC(C)C)cc2)c(C)c1 | 21 | nt | 75* | -0.24
COc1cccc(CN2CCNC(=O)C2CC(=O)NCc2cc(C(C)C)no2)c1 (configuration not stated) | nt | 0.053 | 43 | nt
CCOC(=O)N1CCC(N2CCN(S(=O)(=O)c3ccc(C)cc3)CC2)CC1 | 16 | -0.048 | 67* | -0.52
N#Cc1nc(Cc2cccc3ccccc23)oc1NCCN1CCCCC1 | 23 | -5.6* | nt | -1.7
O=C(c1ccccc1)c1ccc2nc[nH]c2c1 | 27 | nt | 95* | 0.33
O=C(O)C1C2CCC(O2)C1C(=O)Nc1ccc(O)cc1 (configuration not stated) | 21 | nt | -10 | 1.2
COc1ccc(/C=C/CN2CCCC(CCC(=O)NCc3ccc(F)c(F)c3)C2)cc1 (configuration not stated) | nt | -1.8 | -142 | nt
COc1cccc2c(=O)n(CC(=O)Nc3ccc(F)cc3F)ccc12 | 4 | nt | nt | 1.1
Cc1cccc[n+]1CCCCCCCCCC[n+]1ccccc1C | nt | 0.31 | 19 | nt
C=CCNC(=O)NC(=O)COC(=O)/C=C/c1cccc([N+](=O)[O-])c1 | nt | 0.68 | nt | nt
CCOC(=O)c1cc(C(C)C)sc1NC(=O)COC(=O)CCS(=O)(=O)c1ccccc1 | 3 | 0.3 | 60* | -0.27
O=C(NC(Cc1c[nH]c2ccccc12)C(=O)Nc1ccc(OC(F)(F)F)cc1)c1cccs1 (configuration not stated) | 52* | nt | 35 | -1.9
Cc1ccc(NC(=O)CSc2nnc(-c3cccnc3)n2CCN2CCCCC2)cc1 | 4 | -0.0052 | -8 | 0.45
O=C(Nc1ccc(Br)cc1)c1ccc(Br)c(S(=O)(=O)Nc2cccnc2)c1 | 46* | 0.39 | -3 | 0.98
SMILES | Measles CPE | ROMK mod | Insulin prom inh | sdo1 growth
COC(=O)[C@@H]1C2CCC(C(=O)Nc3ccccc3)(CC2)[C@@H]1C(=O)OC | 48* | nt | nt | 0.28
Cc1ccc(CN2CC34C=CC(O3)C(C(=O)NCc3ccco3)C4C2=O)cc1 (configuration not stated) | 30* | -1.3 | -7 | -0.17
Cc1nnc(SCC(=O)Nc2nc(C(C)(C)C)cs2)s1 | 54* | -1.2 | 9 | 0.07
Cc1ccc(NC(=O)CSc2nnc(C(F)(F)F)n2C)cc1[N+](=O)[O-] | 25 | nt | nt | 0.39
Nc1ccccc1-c1nc2ccccc2[nH]1 | 3 | -0.83 | 94* | 1.2
CCc1ccc(-n2c(=O)c3c(C)c(C(=O)N(C)C)sc3n(CC(=O)NCC3CCCO3)c2=O)cc1 (configuration not stated) | nt | 0.062 | 7 | nt
COCCNC(=O)NC12CC3CC(CC(C3)C1)C2 | nt | 0.54 | nt | nt
Cc1ccc(O)c(C(CC(=O)N2CCCC2)c2ccccc2)c1 (configuration not stated) | 29* | -0.67 | -69 | -0.1
COc1ccc(OC)c(CNC(=O)Cc2c(C(=O)O)[nH]c3ccc(Cl)cc23)c1 | nt | 0.36 | 78* | nt
CCOC(=O)c1[nH]c2ccccc2c1NC(=S)Nc1cc(C)ccc1C | 10 | 0.034 | 76* | -0.19
O=C(O)c1ccccc1Nc1ccc([N+](=O)[O-])cc1 | 83* | 1.3 | 16 | -0.63
COc1ccc(C(C2C(=O)CC(C)(C)CC2=O)C2C(=O)CC(C)(C)CC2=O)cc1 | nt | -0.018 | nt | nt
O=C(Nc1ccc(Cl)cc1C(=O)NCC1CCCO1)c1ccco1 (configuration not stated) | 20 | nt | 75* | -0.18
CCN(CCNC(=O)C1CCN(S(=O)(=O)CC)CC1)c1ccccc1 | 60* | -0.027 | 20 | 0.53
Cc1ccc(C2=NC3(CCCCC3)NC2=S)cc1 | 28 | 1 | 62* | 0.1
C[C@@H](C(=O)Nc1ccc2ccccc2c1)[C@H]1C[C@]1(C)[C@H](NC(=O)OCc1ccccc1)c1ccccc1 | 38* | -0.12 | -64 | -0.21
Cc1cc(OCc2ccc(F)cc2)nc(-c2ccccc2O)n1 | 33* | -0.0048 | -15 | -0.55
CCCCOc1ccc(Nc2cc(Cl)ccc2C(=O)O)cn1 | nt | 3.1* | nt | nt
Cc1ccc(NC(=O)CCC(=O)NNC(=O)c2ccco2)c(C)c1 | 25* | nt | -3 | -0.88
COc1ccc(S(=O)(=O)C(C#N)c2nc3ccccc3nc2N2CCCC(C)C2)cc1 (configuration not stated) | 5 | nt | 5 | 0.08
CCc1c(O)cc(=O)n(-c2ccccc2)c1-c1ccccc1 | 26* | 1.5 | -33 | -0.07
CCOC(=O)CNNC(=O)Nc1ccc(Cl)c(Cl)c1 | 21* | 0.52 | 75* | 0.5
Cc1ccc(S(=O)(=O)N2CCC(C(=O)Nc3ccccc3N3CCCCC3)CC2)cc1 | 34* | nt | -45 | -0.73
CCOC(=O)N1CCC(N2CCN(S(=O)(=O)c3ccc(OC)cc3)CC2)CC1 | nt | -0.49 | nt | nt
O=C(C[n+]1ccc2ccccc2c1)c1ccc(NC(=O)c2ccccc2)cc1 | nt | -0.3 | nt | nt
SMILES | Measles CPE | ROMK mod | Insulin prom inh | sdo1 growth
O=C(CSC1=NCCN1)C1COc2ccccc2O1 (configuration not stated) | 31* | nt | -46 | -0.48
Cc1ccc(C)c(NC2=C(Cl)C(=O)OC2OC(C)C)c1 (configuration not stated) | nt | 1.5 | 7 | nt
COc1ccc(C(=O)Nc2nc3c(s2)CCCC3)cc1S(=O)(=O)N1CCCc2ccccc21 | 36* | 0.3 | 15 | -0.77
O=C(C1=C(O)C(=O)N(c2ncccn2)C1c1ccc(Cl)cc1)c1ccco1 (configuration not stated) | 4 | nt | 42 | 0.5
COC(=O)c1ccccc1NC(=S)NC(=O)c1cccc2ccccc12 | 59* | nt | -20 | -1.2
COc1ccc(Cn2nnnc2C(c2cccs2)N2CCOCC2)cc1 (configuration not stated) | 11 | nt | 100* | -0.05
C[C@H](NC(N)=O)C(=O)OCC(=O)NCc1cccs1 | nt | -0.22 | 6 | nt
COc1ccc(CNC(=O)C2(c3ccc(Cl)cc3)CC2)cc1 | 7 | 0.29 | 75* | 0.21
COc1ccc(N2CCN(C(=O)CN(c3ccc(Br)cc3)S(C)(=O)=O)CC2)cc1 | 11 | 0.27 | 75* | -0.31
COc1ccc2nc(-c3ccccc3)[nH]c2c1 | 1 | -0.16 | -310 | 0.42
N#C/C(=C\c1ccc(-c2ccc(S(=O)(=O)N3CCOCC3)cc2)o1)C(=O)NC1CC1 | 11 | -0.3 | 62* | 0.03
COc1ccc2c(C)cc3nncn3c2c1 | nt | 0.47 | 53 | nt
Cn1c(/C(C#N)=C/Nc2ccccn2)nc2ccccc21 | 4 | -0.61 | 11 | -0.07

From PubChem BioAssay
